Drawing on PMC12864922, “TDP-43 directly inhibits mRNA accumulation in neurites through modulation of mRNA stability”, this text covers binding signal for 9 molecules.

Sequences and labels used below:
B1: ENSMUSG00000029028.14|Lrrc47 (ssRNA)
RNA: GGGAGUUCUACAGUCCGACGAUCGCUUCGAUAUCCGCAUGCUACCACGUGACUGUGGUCCGCUGACAGGCUCCUGUAGGUGUGGGUGUGCUGUAGGUGUCUGUGUGGGUGUGGGUGUGCUGUAGGUGUCUGUGUGGGUGUGGGUGUGCUAUAGGUAUCUGUGGGUGUGCUGUAGGUGUCUGUGUGGGUGUGCUGUAGGUGUCUGUGUAGGUGUGGGUGUGCUGUAGGUGUCUGUGUGGGUGUGCUAGGUGUCUGUAUAGGUGUGGGUGUGCUGUAGAUGUCUGUGUAGGUAUGGGUGUGCUGUCUCUUGCGGUCGCACUAGUGUGGAAUUCUCGGGUGUCAAGG
B2: ENSMUSG00000029028.18|Lrrc47 (ssRNA)
RNA: GGGAGUUCUACAGUCCGACGAUCGCUUCGAUAUCCGCAUGCUAGGCUCCUGUAGGUGUGGGUGUGCUGUAGGUGUCUGUGUGGGUGUGGGUGUGCUGUAGGUGUCUGUGUGGGUGUGGGUGUGCUAUAGGUAUCUGUGGGUGUGCUGUAGGUGUCUGUGUGGGUGUGCUGUAGGUGUCUGUGUAGGUGUGGGUGUGCUGUAGGUGUCUGUGUGGGUGUGCUAGGUGUCUGUAUAGGUGUGGGUGUGCUGUAGAUGUCUGUGUAGGUAUGGGUGUGCUGUAGAUCUUUGUAGGUGUAGGUAUGCCUCUUGCGGUCGCACUAGUGUGGAAUUCUCGGGUGUCAAGG
B3: ENSMUSG00000029028.33|Lrrc47 (ssRNA)
RNA: GGGAGUUCUACAGUCCGACGAUCGCUUCGAUAUCCGCAUGCUACUGUGGGUGUGCUGUAGGUGUCUGUGUGGGUGUGCUGUAGGUGUCUGUGUAGGUGUGGGUGUGCUGUAGGUGUCUGUGUGGGUGUGCUAGGUGUCUGUAUAGGUGUGGGUGUGCUGUAGAUGUCUGUGUAGGUAUGGGUGUGCUGUAGAUCUUUGUAGGUGUAGGUAUGCUGUAGGUAUCUGGGUGUGGGUAUGCUGUAGAUGUCUGUGUAGGUGUGGAUAUGCUGUAGGUAUCUGGGUGUGCUGUAGGUGUCUGUGUGGCUCUUGCGGUCGCACUAGUGUGGAAUUCUCGGGUGUCAAGG
B4: ENSMUSG00000029028.27|Lrrc47 (ssRNA)
RNA: GGGAGUUCUACAGUCCGACGAUCGCUUCGAUAUCCGCAUGCUAUAGGUGUCUGUGUGGGUGUGGGUGUGCUAUAGGUAUCUGUGGGUGUGCUGUAGGUGUCUGUGUGGGUGUGCUGUAGGUGUCUGUGUAGGUGUGGGUGUGCUGUAGGUGUCUGUGUGGGUGUGCUAGGUGUCUGUAUAGGUGUGGGUGUGCUGUAGAUGUCUGUGUAGGUAUGGGUGUGCUGUAGAUCUUUGUAGGUGUAGGUAUGCUGUAGGUAUCUGGGUGUGGGUAUGCUGUAGAUGUCUGUGUAGGUGUGGAUAUGCCUCUUGCGGUCGCACUAGUGUGGAAUUCUCGGGUGUCAAGG
B5: ENSMUSG00000029028.16|Lrrc47 (ssRNA)
RNA: GGGAGUUCUACAGUCCGACGAUCGCUUCGAUAUCCGCAUGCUAGGUCCGCUGACAGGCUCCUGUAGGUGUGGGUGUGCUGUAGGUGUCUGUGUGGGUGUGGGUGUGCUGUAGGUGUCUGUGUGGGUGUGGGUGUGCUAUAGGUAUCUGUGGGUGUGCUGUAGGUGUCUGUGUGGGUGUGCUGUAGGUGUCUGUGUAGGUGUGGGUGUGCUGUAGGUGUCUGUGUGGGUGUGCUAGGUGUCUGUAUAGGUGUGGGUGUGCUGUAGAUGUCUGUGUAGGUAUGGGUGUGCUGUAGAUCUUUGUAGCUCUUGCGGUCGCACUAGUGUGGAAUUCUCGGGUGUCAAGG
B6: ENSMUSG00000029028.22|Lrrc47 (ssRNA)
RNA: GGGAGUUCUACAGUCCGACGAUCGCUUCGAUAUCCGCAUGCUAGUAGGUGUCUGUGUGGGUGUGGGUGUGCUGUAGGUGUCUGUGUGGGUGUGGGUGUGCUAUAGGUAUCUGUGGGUGUGCUGUAGGUGUCUGUGUGGGUGUGCUGUAGGUGUCUGUGUAGGUGUGGGUGUGCUGUAGGUGUCUGUGUGGGUGUGCUAGGUGUCUGUAUAGGUGUGGGUGUGCUGUAGAUGUCUGUGUAGGUAUGGGUGUGCUGUAGAUCUUUGUAGGUGUAGGUAUGCUGUAGGUAUCUGGGUGUGGGUAUGCUCUUGCGGUCGCACUAGUGUGGAAUUCUCGGGUGUCAAGG
B7: ENSMUSG00000029028.15|Lrrc47 (ssRNA)
RNA: GGGAGUUCUACAGUCCGACGAUCGCUUCGAUAUCCGCAUGCUAGACUGUGGUCCGCUGACAGGCUCCUGUAGGUGUGGGUGUGCUGUAGGUGUCUGUGUGGGUGUGGGUGUGCUGUAGGUGUCUGUGUGGGUGUGGGUGUGCUAUAGGUAUCUGUGGGUGUGCUGUAGGUGUCUGUGUGGGUGUGCUGUAGGUGUCUGUGUAGGUGUGGGUGUGCUGUAGGUGUCUGUGUGGGUGUGCUAGGUGUCUGUAUAGGUGUGGGUGUGCUGUAGAUGUCUGUGUAGGUAUGGGUGUGCUGUAGAUCUCUCUUGCGGUCGCACUAGUGUGGAAUUCUCGGGUGUCAAGG
B8: ENSMUSG00000029028.17|Lrrc47 (ssRNA)
RNA: GGGAGUUCUACAGUCCGACGAUCGCUUCGAUAUCCGCAUGCUACUGACAGGCUCCUGUAGGUGUGGGUGUGCUGUAGGUGUCUGUGUGGGUGUGGGUGUGCUGUAGGUGUCUGUGUGGGUGUGGGUGUGCUAUAGGUAUCUGUGGGUGUGCUGUAGGUGUCUGUGUGGGUGUGCUGUAGGUGUCUGUGUAGGUGUGGGUGUGCUGUAGGUGUCUGUGUGGGUGUGCUAGGUGUCUGUAUAGGUGUGGGUGUGCUGUAGAUGUCUGUGUAGGUAUGGGUGUGCUGUAGAUCUUUGUAGGUGUAGCUCUUGCGGUCGCACUAGUGUGGAAUUCUCGGGUGUCAAGG
B9: ENSMUSG00000029028.23|Lrrc47 (ssRNA)
RNA: GGGAGUUCUACAGUCCGACGAUCGCUUCGAUAUCCGCAUGCUAGUCUGUGUGGGUGUGGGUGUGCUGUAGGUGUCUGUGUGGGUGUGGGUGUGCUAUAGGUAUCUGUGGGUGUGCUGUAGGUGUCUGUGUGGGUGUGCUGUAGGUGUCUGUGUAGGUGUGGGUGUGCUGUAGGUGUCUGUGUGGGUGUGCUAGGUGUCUGUAUAGGUGUGGGUGUGCUGUAGAUGUCUGUGUAGGUAUGGGUGUGCUGUAGAUCUUUGUAGGUGUAGGUAUGCUGUAGGUAUCUGGGUGUGGGUAUGCUGUAGCUCUUGCGGUCGCACUAGUGUGGAAUUCUCGGGUGUCAAGG

Over roughly 9,900 sequences, “r (bound/input frequency ratio)” has its median near 0.7; the highest 2% begin near 6.5. Only a selection was taken, and the highest values are over-represented in it overall.

This assay deals with TDP-43 (Homo sapiens, UniProt Q13148 1-414). The assay is described as follows: RNA Bind-n-Seq with designed 260-mer pool; 25 mM Tris-HCl, 150 mM KCl, 3 mM MgCl2, BSA (printed 500 mg/mL), 20 units/mL SUPERase IN; pH not stated; 500 nM RNA pool, 1 h, 4 C; TDP-43 5, 50, 500 nM; high values mean tight binding. The settings on record: protein: recombinant; tags: SBP (GST cleaved off with PreScission; pGEX-GST-SBP). In short, it runs like this: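 Duplicate measurements used two independent batches of recombinant SBP-tagged TDP-43, which was captured on streptavidin beads at 5, 50 or 500 nM. The beads were incubated with 500 nM of an in vitro-transcribed 260-nt 3′ UTR oligo pool for 1 h at 4 °C in 25 mM Tris-HCl, 150 mM KCl, 3 mM MgCl2, BSA and SUPERase IN. After washing, biotin elution, reverse transcription, PCR amplification and sequencing, binding was expressed as R: each oligo's normalized read abundance in the bound sample over its abundance in input.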
Chain of TDP-43 (Q13148 whole entry): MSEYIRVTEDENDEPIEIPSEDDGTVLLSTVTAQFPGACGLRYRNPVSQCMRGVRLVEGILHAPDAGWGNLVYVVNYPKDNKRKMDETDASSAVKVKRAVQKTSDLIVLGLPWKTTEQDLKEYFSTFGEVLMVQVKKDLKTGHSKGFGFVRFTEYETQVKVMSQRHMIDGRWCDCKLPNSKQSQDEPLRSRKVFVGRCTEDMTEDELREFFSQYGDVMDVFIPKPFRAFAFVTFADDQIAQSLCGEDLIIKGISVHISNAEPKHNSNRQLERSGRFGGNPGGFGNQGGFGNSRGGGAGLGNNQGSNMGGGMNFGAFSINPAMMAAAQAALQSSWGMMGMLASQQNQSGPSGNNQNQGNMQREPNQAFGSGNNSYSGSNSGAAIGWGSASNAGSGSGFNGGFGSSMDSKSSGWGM
As to B1, the binding signal is 6.07 R (bound/input frequency ratio). B2: the binding signal was 5.03 R (bound/input frequency ratio). Then B3, with 5.4 R (bound/input frequency ratio).

With B4, the binding signal is 5.47 R (bound/input frequency ratio). As for B5, the figure is 6.62 R (bound/input frequency ratio); as for B6, 5.37 R (bound/input frequency ratio).

For B7, the binding signal is 6.93 R (bound/input frequency ratio). With B8, the binding signal was 8.61 R (bound/input frequency ratio).

As for B9, the binding signal is 5.87 R (bound/input frequency ratio).
